The source made the active and inactive calls.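 The calls were made as follows: active = compounds whose dose series gives a full or clear partial fitted curve of increased nuclear translocation; inconclusive = weak partial curve or effect only at the top dose; inactive = no dose-dependent translocation response.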
Potency is read from the fitted curve at half-maximal effect.

In this test the target is Glucocorticoid receptor (Homo sapiens) (UniProt P04150). In words: GR-GFP Redistribution (AID 450). The following applies: U2OS GR-GFP nuclear translocation, laser cytometry, 2 h; series mostly up to 20.6 µM.
Glucocorticoid receptor (Homo sapiens), sequence (P04150 whole entry, looked up): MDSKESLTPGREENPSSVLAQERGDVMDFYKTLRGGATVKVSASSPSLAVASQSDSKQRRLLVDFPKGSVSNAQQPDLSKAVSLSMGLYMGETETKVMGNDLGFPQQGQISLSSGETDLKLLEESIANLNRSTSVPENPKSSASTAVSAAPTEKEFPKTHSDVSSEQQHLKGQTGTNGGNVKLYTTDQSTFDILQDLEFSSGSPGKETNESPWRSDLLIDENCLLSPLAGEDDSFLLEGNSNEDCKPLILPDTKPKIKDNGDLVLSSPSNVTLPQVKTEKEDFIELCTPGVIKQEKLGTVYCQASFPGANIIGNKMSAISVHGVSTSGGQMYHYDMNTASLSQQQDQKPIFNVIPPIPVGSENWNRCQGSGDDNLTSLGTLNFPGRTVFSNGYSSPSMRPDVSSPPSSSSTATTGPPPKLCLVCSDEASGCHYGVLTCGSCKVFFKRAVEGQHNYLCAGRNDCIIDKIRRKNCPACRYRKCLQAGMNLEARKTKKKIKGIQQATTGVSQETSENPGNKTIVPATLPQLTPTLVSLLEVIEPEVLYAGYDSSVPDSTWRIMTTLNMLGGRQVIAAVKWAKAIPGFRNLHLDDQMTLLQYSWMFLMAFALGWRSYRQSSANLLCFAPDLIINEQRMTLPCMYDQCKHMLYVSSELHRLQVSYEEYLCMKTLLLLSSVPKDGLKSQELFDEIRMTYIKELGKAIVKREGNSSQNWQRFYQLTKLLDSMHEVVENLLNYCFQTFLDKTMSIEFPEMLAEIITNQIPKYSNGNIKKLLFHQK
`COC(=O)c1ccc(C2/C(=C(\O)c3ccc(OC)c(C)c3)C(=O)C(=O)N2c2cc(C)on2)cc1` (stereo not given): the Potency is > 20.6 µM (inactive).

Take `Cc1ccc(C2C3CN(C(C)C)CC=C3C(C#N)=C(N)C2(C#N)C#N)cc1` (stereo not given): the Potency was > 20.6 µM (inactive).

As to `COc1cccc(C(=O)Nc2ccc(-c3nnc(-c4ccco4)o3)cc2)c1`, the Potency is > 20.6 µM (inactive).

Consider `Cc1oc2cc(O)ccc2c(=O)c1-c1cnn(-c2ccccc2)c1`, for which the Potency was > 20.6 µM (inactive).

On to `Cc1oc2cc(O)cc(C)c2c(=O)c1-c1cnn(-c2ccccc2)c1`, for which the Potency was > 20.6 µM (inactive).

As to `O=c1c(-c2ccc3c(c2)OCCO3)c(C(F)(F)F)oc2cc(O)cc(O)c12`, the Potency was > 20.6 µM (inactive).

For the compound `CCC(=O)Oc1oc(-c2ccccc2)nc1C=Nc1ccccc1OC`, the Potency was > 20.6 µM (inactive).

Consider `N#CC1=C(N)NC(SCc2ccc(Cl)cc2)=C(C#N)C12CCCCC2`, for which the Potency is > 20.6 µM (inactive).

Take `COc1ccc(CNc2oc(COc3ccccc3Cl)nc2C#N)cc1`: the Potency was > 20.6 µM (inactive).

With `Cc1ccc(S(=O)(=O)N2CCN(c3nc(C(C)C)c4c(c3C#N)CC(C)(C)OC4)CC2)cc1`, the Potency is > 20.6 µM (inactive).

With `CC1(C)Cc2c(C#N)c(N3CCN(C(=O)c4ccco4)CC3)nc(Cc3ccccc3)c2CO1`, the Potency was > 20.6 µM (inactive).

For the compound `Fc1ccc2[nH]c3c(N4CCN(Cc5ccc6c(c5)OCO6)CC4)ncnc3c2c1`, the Potency was > 20.6 µM (inactive).

With `Cc1csc(NC(=O)CSc2nsc(SCC(=O)Nc3nc(C)cs3)c2C#N)n1`, the Potency was > 20.6 µM (inactive).

Turning to `N#Cc1c(N)nc(SCc2ccccn2)c(C#N)c1-c1cccs1`, the Potency was > 20.6 µM (inactive).

`CCOc1cccc(-c2nnc3sc(C4CCCCC4)nn23)c1`: the Potency was > 20.6 µM (inactive).

Regarding `N#Cc1nc(-c2ccccc2Cl)oc1N1CCCCC1`, the Potency was > 20.6 µM (inactive).

As to `N#C/C(=C\N1CCN(Cc2ccc3c(c2)OCO3)CC1)c1nc2ccccc2s1`, the Potency was > 20.6 µM (inactive).

Regarding `Cn1c(N2CCN(c3ccccn3)CC2)nc2c1c(=O)n(Cc1ccc(Cl)cc1)c(=O)n2C`, the Potency is > 20.6 µM (inactive).

Regarding `Cn1c(NCc2ccccc2)nc2c1c(=O)n(Cc1ccc(Br)cc1)c(=O)n2C`, the Potency is > 20.6 µM (inactive).

Regarding `O=C1CC(N(O)C2CC(=O)N(Cc3ccccc3)C2=O)C(=O)N1Cc1ccccc1` (stereo not given), the Potency is > 20.6 µM (inactive).

Turning to `CN1CCc2c(sc3ncn4nc(-c5ccccc5O)nc4c23)C1`, the Potency is > 20.6 µM (inactive).

As to `O=C(NCc1ccccn1)c1coc(=O)c(Br)c1`, the Potency is > 20.6 µM (inactive).

Take `Cc1ccnc(N2CCN(c3cc(C)c(C#N)c4nc5ccccc5n34)CC2)c1`: the Potency was > 20.6 µM (inactive).

Regarding `CCCCSc1nc(N)c(C#N)c(-c2cccs2)c1C#N`, the Potency is > 20.6 µM (inactive).

For `N#Cc1nc(-c2cccs2)oc1NCc1ccc2c(c1)OCO2`, the Potency is > 20.6 µM (inactive).

In the case of `Cn1c(NCc2ccco2)nc2c1c(=O)n(Cc1ccc(Cl)c(Cl)c1)c(=O)n2C`, the Potency is > 20.6 µM (inactive).

Take `CCc1cc2c(=O)c(-c3nc4ccccc4[nH]3)coc2cc1OC(=O)N1CCOCC1`: the Potency is > 20.6 µM (inactive).

Turning to `COc1ccc(C(=O)c2sc(NC(C)C)nc2N)cc1OC`, the Potency was > 20.6 µM (inactive).

`Cc1ccc(N2C(=O)c3sc4nnc(C)c(=O)n4c3C2=O)cc1`: the Potency is > 20.6 µM (inactive).

As for `CSc1nc(N)nc(SCC(=O)C23CC4CC(CC(C4)C2)C3)c1C#N`, the Potency was > 20.6 µM (inactive).

As to `Oc1c(Cl)cc(Cl)cc1CNc1ccc(Br)cn1`, the Potency is > 20.6 µM (inactive).

Take `COc1ccccc1N=Cc1nc(-c2ccccc2)oc1OC(C)=O`: the Potency is > 20.6 µM (inactive).

With `COc1ccc2[nH]c3c(N4CCN(Cc5ccc6c(c5)OCO6)CC4)ncnc3c2c1`, the Potency was > 20.6 µM (inactive).

In the case of `Cc1ccc(-n2ncc3c(N4CCN(c5ccccc5)CC4)ncnc32)c(C)c1`, the Potency was > 20.6 µM (inactive).

As for `Cc1ccc2[nH]c3c(N4CCN(Cc5ccc6c(c5)OCO6)CC4)ncnc3c2c1`, the Potency is > 20.6 µM (inactive).

As for `O=C(Nc1ccc(N2CCN(C(=O)c3ccccc3)CC2)c(Cl)c1)c1ccc(Br)o1`, the Potency was > 20.6 µM (inactive).

As for `c1ccc2c(c1)CCN(c1ncnc3c1[nH]c1ccccc13)C2`, the Potency is > 20.6 µM (inactive).

On to `COc1cccc(-c2nc(NC(C)C)c3ccccc3n2)c1O`, for which the Potency is > 20.6 µM (inactive).

Turning to `Nc1nonc1C(=O)NCCN=Cc1cc(Cc2ccccc2)cc(Br)c1O`, the Potency is > 20.6 µM (inactive).

For the compound `COc1ccc(-c2nn(C)c(=O)c3ccccc23)cc1NS(C)(=O)=O`, the Potency is > 20.6 µM (inactive).

The values are drawn from PubChem BioAssay (NCATS).
